Test results from PubChem BioAssay (EPA / NIEHS).
Several values for one entry are separate records, joined by “and”; a condition that tells them apart may be missing. Identical values can stand only once. Records with an inconclusive call do not appear. More than one record can exist for a structure, and the calls need not agree. Activity calls are given as the source filed them. How the source made its calls: active means hit-call score of the fitted dose curve at least 0.9, where 1 is the maximum; inconclusive means response in the unintended direction; inactive means score below 0.9.

The molecules below were run against Nuclear receptor subfamily 1 group I member 2 (Mus musculus) (UniProt O54915) (assay: ATG_mPXR_XSP2: Attagene TRANS-FACTORIAL Multi-Species (XSP1) HepG2 Assay for mouse Pregnane X Receptor (PXR) (AID 2283831)).
Sequence of Nuclear receptor subfamily 1 group I member 2 (Mus musculus) (O54915 whole entry, looked up): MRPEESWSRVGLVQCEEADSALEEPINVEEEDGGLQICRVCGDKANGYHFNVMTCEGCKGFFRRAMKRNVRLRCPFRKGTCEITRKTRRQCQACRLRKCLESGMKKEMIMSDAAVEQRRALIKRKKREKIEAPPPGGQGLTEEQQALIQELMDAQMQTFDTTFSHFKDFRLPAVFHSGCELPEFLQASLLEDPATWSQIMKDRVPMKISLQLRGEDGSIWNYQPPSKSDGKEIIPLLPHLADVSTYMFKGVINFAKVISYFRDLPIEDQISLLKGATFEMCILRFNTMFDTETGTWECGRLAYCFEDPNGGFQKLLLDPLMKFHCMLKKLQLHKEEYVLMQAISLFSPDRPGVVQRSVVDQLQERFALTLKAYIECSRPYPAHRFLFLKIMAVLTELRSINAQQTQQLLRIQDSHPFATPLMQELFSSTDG
Method: ATG_XSP2_multi-species_TRANS is a cell-based, multiplexed assay created by modifying the existing Attagene TRANS-FACTORIAL system to include a panel of nuclear receptors from some or all the following species: human (Homo sapiens), mouse (Mus musculus), frog (Xenopus laevis), zebrafish (Danio rerio), chicken (Gallus gallus), and turtle (Chrysemys picta). The ECOTOX-FACTORIAL format uses HepG2, a human liver cell line, with measurements taken at 24 hours after chemical dosing in a 24-well plate. Xsp2 included 3 nM 6-alpha-fluorotestosterone and 1.5 nM norgestrel to stimulate the androgen receptor.ATG_mPXR_XSP2 is one of 29 assay components measured or calculated from the ATG_XSP2_multi-species_TRANS assay. It is designed to make measurements of mRNA induction, a form of inducible reporter, as detected with fluorescence intensity signals by Reverse transcription polymerase chain reaction (RT-PCR) and Capillary electrophoresis technology.The assay endpoint ATG_mPXR_XSP2 was analyzed in the positive analysis fitting direction relative to DMSO as the negative control and baseline of activity. Using a type of inducible reporter, measures of mRNA for gain-of-signal activity can be used to understand the reporter gene at the transcription factor-level as they relate to the gene PXR. Furthermore, this assay endpoint can be referred to as a primary readout, because this assay has produced multiple assay endpoints where this one serves a reporter gene function. To generalize the intended target to other relatable targets, this assay endpoint is annotated to the nuclear receptor intended target family, where the subfamily is non-steroidal.
Human liver HepG2 cells are transiently transfected with multiple reporter transcription units (MRTUs) in 6-well plates using FuGene 6 reagent (Roche; 3 ml FuGene/1 mg DNA). The MRTU constructs are regulated by a cis-regulating element (promoter). […] A major difference between the CIS and TRANS system is that in CIS activities of endogenous TFs are measured, whereas the TRANS assay evaluates changes in activities of exogenous, chimeric NR-Gal4 proteins. […] At the end of 24 hour incubation, total RNA was isolated using TriZol reagent (Invitrogen). The isolated RNA is then reverse-transcribed using oligo(dT) primer and Mo-MLV reverse transcriptase (Invitrogen) with DNAse I (Ambion) treatment for 30 min. The one-tenth of the produced cDNA was amplified by PCR using Taq DNA polymerase (Invitrogen) and two reporter sequence-specific primers. The PCR products were fluorescently labeled by primer extension with 6-arboxyfluorescein (6-FAM) 5'-labeled reporter sequence-specific primer (2 min at 95 C, 20 s at 68 C and 10 min at 72 C) and these products were digested with 5U of HpaI (New England Biolabs) for 2h at 37 C. The fragments were purified using Qiaquick PCR columns (Qiagen), analyzed on an ABI 3130xL genetic analyzer (Applied Biosystems) with peak positions identified by using a set of X-rhodamine (ROX)-labeled MapMarker1000 molecular weight standards (BioVentures). The raw capillary electrophoresis data was processed using Attagraph software (Attagene).
`Oc1ccccc1Cc1ccccc1O` was tested, and the outcome was “inactive” and the AC50 was 26.3 µM (active). For `COc1ccc(-c2coc3cc(O)cc(O)c3c2=O)cc1`, the outcome was “inactive” and the AC50 was 2.51 µM (active). With `C=C1C[C@H]2[C@@H]3C=C(C)C4=CC(=O)CC[C@]4(C)[C@H]3CC[C@]2(C)[C@@]1(OC(C)=O)C(C)=O` the AC50 was 931 nM (active) and 619 nM (active). For `CC(CCC(=O)O)(c1ccc(O)cc1)c1ccc(O)cc1`, the outcome was “inactive” and the AC50 was 100 µM (active). With `COc1ccc(C(=O)c2ccccc2)c(O)c1` the AC50 was 26.7 µM (active). With `O=C(O)/C=C/c1ccccc1` the outcome was “inactive”. In the case of `CCCCCCCCCCCCc1ccc(O)cc1`, the AC50 is reported as 0.259 µM (active). For `CC(C)(C)NC(=O)[C@H]1CC[C@H]2[C@@H]3CC[C@H]4NC(=O)C=C[C@]4(C)[C@H]3CC[C@]12C`, the AC50 was 2.09 µM (active). With `Oc1ccc(-c2ccccc2)c(Cl)c1` the outcome was “inactive”. `N#Cc1ccc(C2CCCc3cncn32)cc1` (stereo not drawn) was tested, and the outcome was “inactive”.
